Where “and” joins values, the source holds several entries; their conditions need not be identical. Equal values may be shown once. Among all 5,500 compounds or so, about 2,000 (36%) were called active. Not shown: some 18% with an inconclusive outcome. Cut-off read from the data, not from the text of the source: active = normalized growth mostly below about 0.91 (no sharp cut-off); inconclusive = no clear call, values can overlap the other calls; inactive = mostly above about 0.92. The list shows a part of the results.
Experiment: chemical genetic growth profiling, strain panel (AID 1159580);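 note: tested at 20 µM; growth read once vehicle control cultures reached saturation at 30 °C; 1 = growth at the plate median or of vehicle wells; lower values mean less growth of the strain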
Settings: S. cerevisiae deletion strains, growth OD

Measured: normalized growth

CO[C@@]1(NC(=O)CSCC#N)C(=O)N2C(C(=O)O)=C(CSc3nnnn3C)CSC21 (stereo partly specified)
inactive: locus YAL013W, strain DEP1, hits give low values 1.01 | locus YAL021C, strain ccr4, hits give low values 0.941 | locus YAL026C, strain drs2, hits give low values 0.985 | locus YAL030W, strain snc1, hits give low values 0.988 | locus YBL061C, strain skt5, hits give low values 0.985 | locus YBR009C, strain hhf1, hits give low values 0.988 | locus YBR021W, strain FUR4, hits give low values 1 | locus YBR023C, strain chs3, hits give low values 0.994 | locus YBR171W, strain sec66, hits give low values 0.997 | locus YBR229C, strain ROT2, hits give low values 1.01 | locus YBR231C, strain swc5, hits give low values 0.981 | locus YBR279W, strain paf1, hits give low values 0.981 | locus YCL011C, strain gbp2, hits give low values 0.993 | locus YCL016C, strain dcc1, hits give low values 0.975 | locus YCL029C, strain bik1, hits give low values 1.03 | locus YCL069W, strain vba3, hits give low values 0.986 | locus YCR088W, strain abp1, hits give low values 0.996 | locus YDL005C, strain med2, hits give low values 0.909 | locus YDL035C, strain GPR1, hits give low values 1.02 | locus YDL040C, strain nat1, hits give low values 0.988 | locus YDL074C, strain BRE1, hits give low values 1.03 | locus YDL101C, strain DUN1, hits give low values 1.01 | locus YDL134C, strain PPH21, hits give low values 1.01 | locus YDL185W, strain tfp1, hits give low values 1.03 | locus YDL192W, strain arf1, hits give low values 1.04 | locus YDR001C, strain nth1, hits give low values 1 | locus YDR069C, strain doa4, hits give low values 0.973 | locus YDR101C, strain arx1, hits give low values 1.03 | locus YDR137W, strain rgp1, hits give low values 0.948 | locus YDR150W, strain NUM1, hits give low values 1.01 | locus YDR159W, strain sac3, hits give low values 0.927 | locus YDR162C, strain NBP2, hits give low values 1.04 | locus YDR195W, strain ref2 1 | locus YDR297W, strain sur2, hits give low values 1 | locus YDR318W, strain mcm21, hits give low values 1.03 | locus YDR334W, strain swr1, hits give low values 1 | locus YDR335W, strain msn5, hits give low values 0.99 | locus YDR388W, hits give low values 1.02 | locus YDR392W, strain spt3, hits give low values 0.878 | locus YDR502C, strain sam2, hits give low values 1.03 | locus YEL003W, strain gim4, hits give low values 1 | locus YEL037C, strain rad23, hits give low values 1 | locus YEL061C, strain CIN8 (second series), hits give low values 1.01 | locus YEL061C, strain CIN8, hits give low values 1.01 | locus YER015W, strain faa2, hits give low values 0.982 | locus YER016W, strain bim1, hits give low values 0.968 | locus YER110C, hits give low values 1.04 | locus YER111C, strain swi4, hits give low values 0.982 | locus YER155C, strain BEM2 (second series), hits give low values 0.968 | locus YER155C, strain BEM2, hits give low values 1.01 | locus YER167W, strain BCK2, hits give low values 1.02 | locus YFR010W, strain ubp6, hits give low values 1 | locus YGL078C, strain dbp3, hits give low values 1.03 | locus YGL086W, strain mad1, hits give low values 1.02 | locus YGL167C, strain pmr1, hits give low values 0.984 | locus YGL173C, strain kem1, hits give low values 0.97 | locus YGL227W, strain vid30, hits give low values 1.01 | locus YGL240W, strain doc1, hits give low values 0.959 | locus YGL248W, strain PDE1, hits give low values 1.01 | locus YGL253W, strain hxk2, hits give low values 0.998 | locus YGR078C, strain PAC10, hits give low values 1.01 | locus YGR135W, strain pre9, hits give low values 1.01 | locus YGR229C, strain SMI1, hits give low values 1.02 | locus YGR252W, strain gcn5, hits give low values 1.07 | locus YHR013C, strain ard1, hits give low values 0.964 | locus YHR027C, strain rpn1, hits give low values 0.98 | locus YHR030C, strain SLT2, hits give low values 1.01 and 0.983 | locus YHR079C, strain IRE1 (second series), hits give low values 1.02 | locus YHR079C, strain IRE1, hits give low values 0.986 | locus YHR094C, strain hxt1, hits give low values 1.03 | locus YHR129C, strain ARP1, hits give low values 1.01 | locus YHR142W, strain chs7, hits give low values 1.01 | locus YHR200W, strain rpn10, hits give low values 1.04 | locus YIL066C, strain RNR3, hits give low values 1.03 | locus YIL073C, strain SPO22, hits give low values 1.13 | locus YIL125W, strain kgd1, hits give low values 1.03 | locus YIR030C, strain dcg1, hits give low values 1.03 | locus YJL092W, strain hpr5, hits give low values 1 | locus YJL095W, strain BCK1 (second series), hits give low values 0.979 | locus YJL095W, strain BCK1, hits give low values 1.01 and 0.98 | locus YJL115W, strain asf1, hits give low values 0.984 | locus YJL129C, strain trk1, hits give low values 0.99 | locus YJL134W, strain LCB3, hits give low values 1 | locus YJL154C, strain vps35, hits give low values 1 | locus YJL164C, strain tpk1, hits give low values 0.973 | locus YJL166W, strain qcr8, hits give low values 0.978 | locus YJL168C, strain set2, hits give low values 1.04 | locus YJL187C, strain SWE1 (second series), hits give low values 1.01 | locus YJL187C, strain SWE1, hits give low values 0.985 | locus YJR043C, strain POL32, hits give low values 1.01 | locus YJR066W, strain TOR1, hits give low values 0.942

Source: PubChem BioAssay AID1159580 (chemical genetic matrix, 2015)
